Residual activity data for three compounds are collected here from ChEMBL document CHEMBL2218924, “A broad activity screen in support of a chemogenomic map for kinase signalling research and drug discovery” (Biochem J, 2013).

Broadly, the residual activity is the signal under treatment as a percentage of the control signal.

Assay [1] addresses T1, Muscle, skeletal receptor tyrosine-protein kinase (Homo sapiens) (UniProt O15146).
T1 sequence (whole entry): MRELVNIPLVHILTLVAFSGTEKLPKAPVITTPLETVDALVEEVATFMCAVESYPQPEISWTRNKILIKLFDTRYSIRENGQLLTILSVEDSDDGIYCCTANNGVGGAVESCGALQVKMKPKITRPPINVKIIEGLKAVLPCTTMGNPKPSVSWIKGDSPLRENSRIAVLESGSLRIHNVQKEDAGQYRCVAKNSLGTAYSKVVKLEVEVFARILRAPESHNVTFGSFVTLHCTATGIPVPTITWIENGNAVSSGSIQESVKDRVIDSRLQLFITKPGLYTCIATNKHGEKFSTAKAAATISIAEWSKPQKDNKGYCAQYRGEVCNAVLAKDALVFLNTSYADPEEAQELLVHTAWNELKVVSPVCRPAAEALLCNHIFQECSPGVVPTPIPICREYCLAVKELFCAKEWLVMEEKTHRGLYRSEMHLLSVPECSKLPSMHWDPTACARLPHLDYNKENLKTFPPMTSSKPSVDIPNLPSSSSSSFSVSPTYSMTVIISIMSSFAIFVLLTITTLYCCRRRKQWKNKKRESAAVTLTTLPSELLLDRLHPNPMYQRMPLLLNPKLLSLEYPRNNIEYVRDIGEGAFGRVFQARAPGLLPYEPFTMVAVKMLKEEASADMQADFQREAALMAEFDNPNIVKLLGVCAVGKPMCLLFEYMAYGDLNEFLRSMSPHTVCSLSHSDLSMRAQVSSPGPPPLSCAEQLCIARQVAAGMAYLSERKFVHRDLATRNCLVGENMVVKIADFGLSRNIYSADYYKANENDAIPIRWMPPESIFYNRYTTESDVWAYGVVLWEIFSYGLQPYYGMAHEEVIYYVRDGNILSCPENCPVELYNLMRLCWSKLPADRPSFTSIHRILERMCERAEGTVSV
The following applies: at 1 µM.

Assay [2] has as its target T1, Muscle, skeletal receptor tyrosine-protein kinase (Homo sapiens). The following applies: at 10 µM.
Assay [3] concerns the target T2, Serine/threonine-protein kinase Nek11 (Homo sapiens) (UniProt Q8NG66).
T2 sequence (whole entry): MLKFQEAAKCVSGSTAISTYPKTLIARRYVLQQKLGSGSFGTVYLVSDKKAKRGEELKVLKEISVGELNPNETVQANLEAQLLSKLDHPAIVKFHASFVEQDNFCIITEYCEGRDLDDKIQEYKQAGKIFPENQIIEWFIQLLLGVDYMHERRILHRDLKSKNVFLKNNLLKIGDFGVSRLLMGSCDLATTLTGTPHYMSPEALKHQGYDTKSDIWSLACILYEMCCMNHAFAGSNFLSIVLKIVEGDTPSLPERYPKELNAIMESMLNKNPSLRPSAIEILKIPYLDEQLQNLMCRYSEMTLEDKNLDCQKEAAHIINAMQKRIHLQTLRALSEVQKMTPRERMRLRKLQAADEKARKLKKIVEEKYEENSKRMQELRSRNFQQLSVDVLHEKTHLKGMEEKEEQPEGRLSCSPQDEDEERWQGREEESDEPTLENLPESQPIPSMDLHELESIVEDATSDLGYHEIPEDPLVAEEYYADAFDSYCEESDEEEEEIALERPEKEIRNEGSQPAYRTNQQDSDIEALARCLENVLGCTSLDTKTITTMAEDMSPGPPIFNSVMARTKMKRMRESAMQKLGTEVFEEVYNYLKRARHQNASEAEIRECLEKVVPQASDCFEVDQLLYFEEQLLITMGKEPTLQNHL
The following applies: at 1 µM.

Assay [4] has as its target T2, Serine/threonine-protein kinase Nek11 (Homo sapiens). The following applies: at 10 µM.
For assay [5], the target named is T3, Serine/threonine-protein kinase Nek2 (Homo sapiens) (UniProt P51955).
T3 sequence (whole entry): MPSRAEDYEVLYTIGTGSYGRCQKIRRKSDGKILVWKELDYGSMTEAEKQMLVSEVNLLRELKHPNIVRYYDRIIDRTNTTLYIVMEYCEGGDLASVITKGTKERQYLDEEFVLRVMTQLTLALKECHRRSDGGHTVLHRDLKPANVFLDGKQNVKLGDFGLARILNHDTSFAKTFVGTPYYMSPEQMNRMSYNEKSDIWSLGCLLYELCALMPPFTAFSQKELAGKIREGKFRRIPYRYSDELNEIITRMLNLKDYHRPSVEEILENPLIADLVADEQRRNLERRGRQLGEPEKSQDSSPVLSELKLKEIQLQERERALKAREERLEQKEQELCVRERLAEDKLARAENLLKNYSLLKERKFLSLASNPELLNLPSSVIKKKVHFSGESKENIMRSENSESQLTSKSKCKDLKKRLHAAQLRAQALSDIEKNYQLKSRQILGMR
The following applies: at 1 µM.

The target in assay [6] is T3, Serine/threonine-protein kinase Nek2 (Homo sapiens). The following applies: at 10 µM.
For assay [7], the target named is T4, Serine/threonine-protein kinase Nek3 (Homo sapiens) (UniProt P51956).
T4 sequence (whole entry): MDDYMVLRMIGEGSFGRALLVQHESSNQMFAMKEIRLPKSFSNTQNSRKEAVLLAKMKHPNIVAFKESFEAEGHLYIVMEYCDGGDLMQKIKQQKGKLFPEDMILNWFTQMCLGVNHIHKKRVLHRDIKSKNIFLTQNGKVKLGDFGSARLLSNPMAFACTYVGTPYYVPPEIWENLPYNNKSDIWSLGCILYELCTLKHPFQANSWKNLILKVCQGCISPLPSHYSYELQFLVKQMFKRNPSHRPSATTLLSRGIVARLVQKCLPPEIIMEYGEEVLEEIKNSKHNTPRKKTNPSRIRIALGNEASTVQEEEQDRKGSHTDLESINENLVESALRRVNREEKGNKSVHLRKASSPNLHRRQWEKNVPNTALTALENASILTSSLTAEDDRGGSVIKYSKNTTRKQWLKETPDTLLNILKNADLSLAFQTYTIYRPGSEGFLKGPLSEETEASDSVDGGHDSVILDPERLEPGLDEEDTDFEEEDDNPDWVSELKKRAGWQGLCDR
The following applies: at 1 µM.

Assay [8] has as its target T4, Serine/threonine-protein kinase Nek3 (Homo sapiens). The following applies: at 10 µM.
Assay [9] has as its target Serine/threonine-protein kinase tousled-like 2 (Homo sapiens) (UniProt Q86UE8). The following applies: at 1 µM.
Assay [10] has the same target. The following applies: at 10 µM.
The target of assay [11] is T5, Testis-specific serine/threonine-protein kinase 1 (Homo sapiens) (UniProt Q9BXA7).
T5 sequence (whole entry): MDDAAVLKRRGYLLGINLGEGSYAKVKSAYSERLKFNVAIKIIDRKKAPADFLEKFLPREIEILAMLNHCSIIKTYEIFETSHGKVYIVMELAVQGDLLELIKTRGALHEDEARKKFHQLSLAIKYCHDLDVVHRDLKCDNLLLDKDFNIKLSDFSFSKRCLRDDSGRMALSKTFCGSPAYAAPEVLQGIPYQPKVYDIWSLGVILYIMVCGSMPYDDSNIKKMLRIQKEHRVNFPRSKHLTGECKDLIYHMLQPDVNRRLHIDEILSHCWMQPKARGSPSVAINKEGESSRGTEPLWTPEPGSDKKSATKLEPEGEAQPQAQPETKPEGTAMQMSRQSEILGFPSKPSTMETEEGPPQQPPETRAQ
The following applies: at 1 µM.

Assay [12] concerns the target T5, Testis-specific serine/threonine-protein kinase 1 (Homo sapiens). The following applies: at 10 µM.
Assay [13] has as its target T6, Testis-specific serine/threonine-protein kinase 2 (Homo sapiens) (UniProt Q96PF2).
T6 sequence (whole entry): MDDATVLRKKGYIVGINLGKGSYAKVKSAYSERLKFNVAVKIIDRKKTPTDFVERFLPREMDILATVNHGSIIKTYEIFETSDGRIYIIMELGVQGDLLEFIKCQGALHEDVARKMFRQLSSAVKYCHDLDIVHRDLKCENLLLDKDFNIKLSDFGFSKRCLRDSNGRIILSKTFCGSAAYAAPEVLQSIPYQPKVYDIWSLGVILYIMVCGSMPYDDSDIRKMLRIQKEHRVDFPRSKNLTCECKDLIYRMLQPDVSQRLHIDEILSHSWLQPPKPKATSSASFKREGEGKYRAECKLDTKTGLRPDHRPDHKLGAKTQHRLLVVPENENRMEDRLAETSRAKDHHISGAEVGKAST
The following applies: at 10 µM.

The target of assay [14] is T7, Tyrosine-protein kinase Tec (Homo sapiens) (UniProt P42680).
T7 sequence (whole entry): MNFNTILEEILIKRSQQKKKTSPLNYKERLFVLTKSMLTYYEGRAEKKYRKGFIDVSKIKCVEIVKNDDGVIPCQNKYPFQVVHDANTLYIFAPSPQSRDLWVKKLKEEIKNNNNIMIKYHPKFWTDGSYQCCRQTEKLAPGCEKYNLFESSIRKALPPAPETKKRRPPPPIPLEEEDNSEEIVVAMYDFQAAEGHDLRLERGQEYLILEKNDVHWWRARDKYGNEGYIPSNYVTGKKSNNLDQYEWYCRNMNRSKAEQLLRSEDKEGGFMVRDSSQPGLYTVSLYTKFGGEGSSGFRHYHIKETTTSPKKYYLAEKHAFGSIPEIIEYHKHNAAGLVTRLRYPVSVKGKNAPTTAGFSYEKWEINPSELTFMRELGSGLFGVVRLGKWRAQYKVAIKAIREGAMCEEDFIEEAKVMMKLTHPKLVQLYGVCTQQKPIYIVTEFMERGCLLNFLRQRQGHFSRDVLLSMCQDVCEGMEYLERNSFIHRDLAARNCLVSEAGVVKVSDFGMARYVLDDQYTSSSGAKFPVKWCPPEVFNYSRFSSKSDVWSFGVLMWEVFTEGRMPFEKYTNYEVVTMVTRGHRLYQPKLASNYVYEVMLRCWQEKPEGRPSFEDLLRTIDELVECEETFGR
The following applies: at 1 µM.

Assay [15] has as its target T7, Tyrosine-protein kinase Tec (Homo sapiens). The following applies: at 10 µM.
The target of assay [16] is Angiopoietin-1 receptor (Homo sapiens) (UniProt Q02763). The following applies: at 10 µM.
Assay [17] deals with High affinity nerve growth factor receptor (Homo sapiens) (UniProt P04629). The following applies: at 1 µM.
Assay [18] shares this target. The following applies: at 10 µM.
Assay [19] has as its target BDNF/NT-3 growth factors receptor (Homo sapiens) (UniProt Q16620). The following applies: at 1 µM.
Assay [20] deals with Angiopoietin-1 receptor (Homo sapiens) (UniProt Q02763). The following applies: at 1 µM.

Chain of BDNF/NT-3 growth factors receptor (Homo sapiens) (Q16620 32-822 limits assumed): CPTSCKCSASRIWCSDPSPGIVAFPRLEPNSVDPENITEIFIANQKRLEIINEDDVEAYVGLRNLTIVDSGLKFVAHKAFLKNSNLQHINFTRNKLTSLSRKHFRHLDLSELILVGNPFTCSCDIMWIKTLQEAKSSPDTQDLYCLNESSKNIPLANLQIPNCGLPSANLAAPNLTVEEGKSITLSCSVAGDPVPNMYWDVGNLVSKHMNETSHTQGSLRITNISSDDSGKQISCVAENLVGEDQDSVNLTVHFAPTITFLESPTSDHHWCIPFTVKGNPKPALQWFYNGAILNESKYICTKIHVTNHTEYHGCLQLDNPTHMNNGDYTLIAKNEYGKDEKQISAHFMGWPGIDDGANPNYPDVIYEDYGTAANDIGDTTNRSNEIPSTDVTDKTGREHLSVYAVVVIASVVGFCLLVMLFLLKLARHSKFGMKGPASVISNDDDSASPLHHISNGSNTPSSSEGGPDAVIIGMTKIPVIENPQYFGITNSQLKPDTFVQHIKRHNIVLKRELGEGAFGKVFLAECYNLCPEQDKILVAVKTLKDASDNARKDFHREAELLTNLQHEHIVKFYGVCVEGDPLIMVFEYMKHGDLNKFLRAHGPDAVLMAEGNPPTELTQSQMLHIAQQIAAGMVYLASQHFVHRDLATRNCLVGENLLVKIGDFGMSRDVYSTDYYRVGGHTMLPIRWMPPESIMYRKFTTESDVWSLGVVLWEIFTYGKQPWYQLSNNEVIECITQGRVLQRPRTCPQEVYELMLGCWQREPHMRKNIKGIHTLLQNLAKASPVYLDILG
Chain of Serine/threonine-protein kinase tousled-like 2 (Homo sapiens) (Q86UE8 whole entry, looked up): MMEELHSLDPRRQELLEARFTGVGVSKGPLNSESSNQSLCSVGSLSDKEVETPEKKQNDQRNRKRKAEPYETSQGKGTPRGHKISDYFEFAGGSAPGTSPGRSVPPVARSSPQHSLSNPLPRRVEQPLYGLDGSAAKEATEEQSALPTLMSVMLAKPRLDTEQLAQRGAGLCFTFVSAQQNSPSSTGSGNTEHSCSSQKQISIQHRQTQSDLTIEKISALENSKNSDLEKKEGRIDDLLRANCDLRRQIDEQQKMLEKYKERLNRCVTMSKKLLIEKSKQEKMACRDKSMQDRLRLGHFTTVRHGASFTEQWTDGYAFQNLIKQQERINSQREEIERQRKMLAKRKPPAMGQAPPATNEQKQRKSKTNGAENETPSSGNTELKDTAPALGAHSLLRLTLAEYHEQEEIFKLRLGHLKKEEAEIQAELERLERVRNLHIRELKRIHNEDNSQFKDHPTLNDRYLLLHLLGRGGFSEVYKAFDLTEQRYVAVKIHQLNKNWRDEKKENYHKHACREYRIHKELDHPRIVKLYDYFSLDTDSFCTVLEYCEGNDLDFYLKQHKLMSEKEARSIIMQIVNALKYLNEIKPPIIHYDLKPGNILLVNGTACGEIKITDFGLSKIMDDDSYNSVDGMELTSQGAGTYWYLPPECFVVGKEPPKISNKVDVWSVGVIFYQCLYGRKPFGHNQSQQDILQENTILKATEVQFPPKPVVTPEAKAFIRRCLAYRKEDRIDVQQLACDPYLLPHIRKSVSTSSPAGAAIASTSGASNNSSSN
Chain of High affinity nerve growth factor receptor (Homo sapiens) (P04629 33-796 limits assumed): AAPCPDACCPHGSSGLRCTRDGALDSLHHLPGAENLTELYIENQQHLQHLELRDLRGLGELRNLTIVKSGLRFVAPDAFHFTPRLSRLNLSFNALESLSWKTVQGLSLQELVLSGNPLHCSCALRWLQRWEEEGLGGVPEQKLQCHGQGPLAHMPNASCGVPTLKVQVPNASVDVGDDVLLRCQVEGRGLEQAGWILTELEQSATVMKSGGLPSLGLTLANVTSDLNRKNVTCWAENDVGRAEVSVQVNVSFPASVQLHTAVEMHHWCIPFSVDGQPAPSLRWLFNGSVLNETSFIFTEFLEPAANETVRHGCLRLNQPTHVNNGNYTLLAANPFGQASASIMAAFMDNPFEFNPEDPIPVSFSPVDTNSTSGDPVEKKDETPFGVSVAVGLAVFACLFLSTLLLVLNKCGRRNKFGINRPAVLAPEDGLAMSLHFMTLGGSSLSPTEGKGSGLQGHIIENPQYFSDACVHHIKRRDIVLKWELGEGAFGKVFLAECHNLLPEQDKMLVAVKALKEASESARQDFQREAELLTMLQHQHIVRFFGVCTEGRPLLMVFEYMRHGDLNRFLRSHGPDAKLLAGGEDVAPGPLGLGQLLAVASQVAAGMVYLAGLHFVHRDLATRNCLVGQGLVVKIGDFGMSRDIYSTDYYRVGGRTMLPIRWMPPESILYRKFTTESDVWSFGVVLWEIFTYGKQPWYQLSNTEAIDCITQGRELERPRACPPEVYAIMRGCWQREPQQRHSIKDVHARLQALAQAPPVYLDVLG
Chain of Angiopoietin-1 receptor (Homo sapiens) (Q02763 whole entry): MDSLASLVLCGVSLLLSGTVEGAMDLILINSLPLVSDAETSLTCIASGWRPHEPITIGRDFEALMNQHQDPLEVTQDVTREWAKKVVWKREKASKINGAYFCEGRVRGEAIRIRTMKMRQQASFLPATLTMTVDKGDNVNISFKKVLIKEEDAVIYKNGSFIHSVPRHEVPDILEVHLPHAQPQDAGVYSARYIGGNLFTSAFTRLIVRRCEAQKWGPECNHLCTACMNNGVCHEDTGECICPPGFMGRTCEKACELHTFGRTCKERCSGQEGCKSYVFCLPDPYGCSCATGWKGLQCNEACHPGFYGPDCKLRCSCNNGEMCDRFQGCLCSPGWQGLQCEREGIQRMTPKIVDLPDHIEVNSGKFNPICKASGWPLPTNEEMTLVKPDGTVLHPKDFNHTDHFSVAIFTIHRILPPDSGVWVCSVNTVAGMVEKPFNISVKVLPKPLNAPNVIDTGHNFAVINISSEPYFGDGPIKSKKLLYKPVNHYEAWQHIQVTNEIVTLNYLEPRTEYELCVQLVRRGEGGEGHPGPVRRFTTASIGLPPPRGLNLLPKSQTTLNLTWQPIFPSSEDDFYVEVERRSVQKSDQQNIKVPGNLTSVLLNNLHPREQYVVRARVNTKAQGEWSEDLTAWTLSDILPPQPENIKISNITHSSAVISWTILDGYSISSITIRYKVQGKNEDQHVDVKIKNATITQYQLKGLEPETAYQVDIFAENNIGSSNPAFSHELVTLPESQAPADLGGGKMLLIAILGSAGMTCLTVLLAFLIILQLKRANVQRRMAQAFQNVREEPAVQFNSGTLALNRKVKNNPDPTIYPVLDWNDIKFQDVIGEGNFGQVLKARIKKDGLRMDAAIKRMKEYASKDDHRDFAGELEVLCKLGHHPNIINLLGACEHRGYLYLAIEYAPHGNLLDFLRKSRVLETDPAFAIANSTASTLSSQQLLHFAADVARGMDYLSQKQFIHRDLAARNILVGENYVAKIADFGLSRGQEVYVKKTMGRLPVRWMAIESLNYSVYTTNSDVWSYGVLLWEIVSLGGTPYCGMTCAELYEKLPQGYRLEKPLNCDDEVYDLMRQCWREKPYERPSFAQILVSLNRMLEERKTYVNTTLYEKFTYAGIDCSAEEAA

In the case of `O=C(NC(NC(=S)Nc1ccc(F)c([N+](=O)[O-])c1)C(Cl)(Cl)Cl)C(c1ccccc1)c1ccccc1` (stereo not drawn), the residual activity in assay [1] was determined as 85%; in [2], 98%; in assay [3], 86%; in [4], 49%; in assay [5], 90%; in [6], 88%. Besides, the residual activity in assay [7] stood at 94%; in [8], 89%; in assay [9], 99%; in [10], 94%; in assay [11] it was 87%; in assay [12] it was 103%. In addition, the residual activity in assay [13] came out at 101%; in assay [14], 102%; in [15], 62%; in assay [16] it was 82%; in assay [17] it was 87%; in [18], 52%. The residual activity in assay [19] was found to be 91%.
Consider `O=C1Nc2ccccc2/C1=C\c1c(Cl)[nH]c2ccccc12`, for which the residual activity turned out to be 78% in assay [1]; 70% in assay [2]; 64% in assay [3]; 29% in assay [4]; 77% in assay [6]; 82% in assay [7]. Also, the residual activity was 76% in [10]; 81% in [11]; 78% in [13]; 47% in [16]; 85% in assay [17]; 34% in assay [18]. Moreover, the residual activity in assay [19] worked out at 87%.
Turning to `O=C(O)/C=C/c1cc(Br)c(Br)c(Br)c1Br`, the residual activity was 106% in assay [1]; 98% in assay [2]; 85% in assay [3]; 54% in assay [4]; 81% in assay [7]; 108% in assay [8]. The residual activity in assay [9] stood at 101%; in assay [10] it was 93%; in assay [11] it was 81%; in assay [12] it was 99%; in assay [13] it was 102%; in [14], 94%. For the same compound, the residual activity worked out at 96% in assay [15], 99% in assay [20], 89% in [16] and 109% in assay [19].
